Active and inactive are the calls of the source.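 How the source made its calls: active means mean z-score across replicates of 1.96 or higher in either the MELAS or the Rieske mutant cell line; inactive means the rest.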

The assay can be described thus: MELAS cybrid and Rieske KO viability enhancers – cell-based, MELAS cybrids, Rieske KO mouse fibroblasts, CellTiter-Glo, primary screen (AID 1508586).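 Further: test concentration not given here; z relative to plate mean and SD of compound and empty wells.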 As to conditions: MELAS cybrid survival, low glucose, CellTiter-Glo 48 h; stronger effect = higher value. For orientation: In ATP-based viability assays light output follows the ATP content of the culture.
As for `NC(=O)Cc1ccccc1Oc1nccc(-c2c(-c3ccc(F)cc3)ncn2C2CCNCC2)n1`, the z-score is -0.586 (inactive).

With `C[C@H]1NC(=O)NC1=O`, the z-score is 0.723 (inactive).

`COCC(=O)Nc1c(C(=O)OC)n(CCC(C)C)c2ncc(NC(C)CCn3cccn3)cc12` (configuration not stated): the z-score was 0.765. As to `NC(=O)c1cccc(Nc2nccc(Nc3cccc4[nH]ncc34)n2)c1`, the z-score was 0.00705 (inactive).

As to `CCS(=O)(=O)c1ccc(OC)c(Nc2ncc(-c3cccc(C(C)=O)c3)o2)c1`, the z-score was 1.14 (inactive).

`CS(=O)(=O)CCNCc1ccoc1-c1ccc2ncnc(Nc3ccc(OCc4ccccc4)cc3)c2c1`: the z-score is 0.221 (inactive). Regarding `COc1cccc(-n2ncc3c(N/N=C/c4ccc(S(C)(=O)=O)cc4)ncnc32)c1`, the z-score is 1.75 (inactive). The value for `COc1cccc(Nc2nccc(-c3cnn4ncccc34)n2)c1` was 0.875 (inactive); that for `CN(Cc1cscn1)C(=O)c1nn(CC2CC2)c2c1CN(C(=O)Cn1cnc3ccccc31)CC2` was 0.533 (inactive); that for `COC(=O)Nc1nc2ccc(Sc3ccc(NC(=O)Nc4cc(C(F)(F)F)ccc4F)cc3)cc2[nH]1` was -0.309 (inactive). For the compound `CCOC(=O)c1nn(Cc2ccc(OC)cc2)c2c1CN(C(=O)CSc1ncccn1)CC2`, the z-score was -0.668 (inactive). Regarding `O=C(NCc1cccc(F)c1)N[C@H]1C[C@H]2C(=O)N[C@@H](COCc3ccccc3)C(=O)N2C1`, the z-score is 0.777 (inactive). As to `NC(=O)c1sc(-n2cnc3ccccc32)cc1OCc1ccccc1Br`, the z-score was -0.754 (inactive).

On to `CC(C)C[C@H]1C(=O)N2CCN(Cc3cnn(-c4ccccc4)c3)C[C@@H]2C(=O)N1C`, for which the z-score is 0.221 (inactive). In the case of `Nc1nonc1-c1nc2cnccc2n1C1CC1`, the z-score was -0.391 (inactive).

In the case of `NC(=O)c1cc(-c2ccc(F)cc2)cc(-c2ccncc2)c1N`, the z-score was -0.833 (inactive).

For the compound `O=C(Nc1ccc(Oc2ccc3nc(NC(=O)c4ccco4)[nH]c3c2)cc1)Nc1cc(C(F)(F)F)ccc1F`, the z-score was -1.24. Turning to `Cc1cccc(Nc2ncc(-c3ccccc3)o2)c1`, the z-score is 0.673 (inactive). On to `CS(=O)(=O)CCNCc1coc(-c2ccc3ncnc(Nc4ccc(OCc5ccccc5)cc4)c3c2)c1`, for which the z-score was -0.812 (inactive). The value for `COc1cc2ncn(-c3cc(OCc4ccccc4Cl)c(C(N)=O)s3)c2cc1OC` was 0.0989 (inactive); that for `COc1cc2ncn(-c3cc(OCCc4ccccc4)c(C(N)=O)s3)c2cc1OC` was -0.0219 (inactive); that for `CN(C)CCCNC(=O)[C@@H]1C[C@H](CN2CCOCC2)CN(Cc2ccc3ccccc3c2)C1` was -0.234 (inactive).

The values are drawn from PubChem BioAssay.
